# Experimental data: PubChem BioAssay (NCATS)
# Records with an inconclusive call do not appear. Where a call stands in place of a potency, no number is given. Activity calls are given as the source filed them. Unless noted, calls come from the whole dose curve; as a rule, active = well fitted curve in the direction sought with a large enough effect; inconclusive = small, poorly fitted or top-dose-only effect, or another doubt; inactive = no such curve, though single readings can be large; an effect the other way counts as inactive or inconclusive.
# Experiments:
# [1] = Redox Reaction Profiling qHTS: Assay Interference Panel against the NCATS CANVASS Library (AID 1347401); conditions: resazurin-DTT redox cycling, fluorescence, 15 min; series mostly up to 57.1 µM
# Method in brief: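 Redox-cycling liability assessed as DTT-driven conversion of resazurin (5 uM, with 200 uM DTT, HEPES pH 7.3) to fluorescent resorufin. Fluorescence at 525/598 nm measured initially and after 15 min dark incubation.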
# [2] = qHTS to identify inhibitors of the type 1 interferon - major histocompatibility complex class I in skeletal muscle: primary screen against the NCATS Mechanism Interrogation Plate v5.0 (MIPE) Libary (AID 1347411); conditions: iHSKM cells + IFN-b, HiBiT-tagged MHC-I luminescence, 24 h; series mostly up to 45.8 µM; note: nearly all actives have a fitted effect of over 65% in size
# Method in brief: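 IFN-beta-driven (4 ng/ml) HLA-B-HiBit expression in CRISPR-tagged C25cl48 myoblasts; compounds 11-pt, 1:3, max 46 uM, 24 hr exposure; lytic NanoLuc complementation luminescence.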
# [3] = target: Calcium and integrin-binding protein 1 (Homo sapiens) (UniProt Q99828); experiment: Primary qHTS for Identification of Calcium Integrin Binding Protein 1 (CIB1) Competitor (AID 1508620); conditions: CIB1-GST / FITC-alphaIIb peptide fluorescence polarization; series mostly up to 57.7 µM;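 note: GST tagged CIB1 binding a fluorescein labelled alphaIIb integrin peptide tracer; top concentration of the series differs between compounds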
# Method in brief: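 CIB1-GST (1 uM final) and compound incubated 15 min at room temperature before adding FITC-alphaIIb peptide tracer (100 nM final). Competition for binding read by fluorescence polarization (ex 480, em 540) after another 15 min at room temperature.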
# [4] = target: Cytochrome P450 2C9 (Homo sapiens) (UniProt P11712); experiment: Cytochrome P450 family 2 subfamily C member 9 (CYP2C9) small molecule antagonists: luciferase biochemical (cell-free) qHTS assay (AID 1645842; active = well fitted curve in the direction sought with a large enough effect in the repeat runs; an effect the other way counts as inactive or inconclusive; note: nearly all actives have a fitted effect of over 55% in size; note: potency is the fitted concentration of half-maximal effect); conditions: P450-Glo CYP2C9 enzyme assay, luciferin luminescence; series mostly up to 57.4 µM
# Method in brief: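 P450-Glo CYP2C9 system: proluciferin substrate with enzyme in mix containing 0.4% BSA, 10 min at room temperature, then NADPH regeneration solution added and incubated 1 h at 37C. Detection reagent stopped reaction; luminescence read after 20 min as RLU.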
# [5] = target: Cytochrome P450 2D6 (Homo sapiens) (UniProt P10635); experiment: Cytochrome P450 family 2 subfamily D member 6 (CYP2D6) small molecule antagonists: luciferase biochemical (cell-free) qHTS assay (AID 1645840; active = well fitted curve in the direction sought with a large enough effect in the repeat runs; an effect the other way counts as inactive or inconclusive; note: nearly all actives have a fitted effect of over 55% in size; note: potency is the fitted concentration of half-maximal effect); conditions: P450-Glo CYP2D6 enzyme, luciferin luminescence, 1 h; series mostly up to 57.4 µM
# Method in brief: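 P450-Glo CYP2D6 system: proluciferin substrate converted by enzyme to luciferin, read by luminescence proportional to activity. Enzyme-substrate mix with compound 10 min at room temperature, then NADPH regeneration 1 h before detection reagent.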
# [6] = Primary qHTS for inhibitors of nuclear receptor binding SET domain protein 2 (NSD2) in an isogenic RCH-ACV NSD2 p.E1099K mutant (9B) (AID 1645876); conditions: RCH-ACV NSD2 E1099K (9B) viability, CellTiter-Glo, 72 h; series mostly up to 44.9 µM; note: nearly all actives have a fitted effect of over 70% in size; note: potency is the fitted concentration of half-maximal effect
# [7] = Primary qHTS for inhibitors of nuclear receptor binding SET domain protein 2 (NSD2) in an RCH-ACV wild type WT cells (2C) (AID 1645877); conditions: RCH-ACV (leukaemia line) NSD2 WT (2C) viability, CellTiter-Glo, 72 h; series mostly up to 44.9 µM; note: nearly all actives have a fitted effect of over 70% in size; note: potency is the fitted concentration of half-maximal effect
# Chain of Cytochrome P450 2C9 (Homo sapiens) (P11712 whole entry, looked up): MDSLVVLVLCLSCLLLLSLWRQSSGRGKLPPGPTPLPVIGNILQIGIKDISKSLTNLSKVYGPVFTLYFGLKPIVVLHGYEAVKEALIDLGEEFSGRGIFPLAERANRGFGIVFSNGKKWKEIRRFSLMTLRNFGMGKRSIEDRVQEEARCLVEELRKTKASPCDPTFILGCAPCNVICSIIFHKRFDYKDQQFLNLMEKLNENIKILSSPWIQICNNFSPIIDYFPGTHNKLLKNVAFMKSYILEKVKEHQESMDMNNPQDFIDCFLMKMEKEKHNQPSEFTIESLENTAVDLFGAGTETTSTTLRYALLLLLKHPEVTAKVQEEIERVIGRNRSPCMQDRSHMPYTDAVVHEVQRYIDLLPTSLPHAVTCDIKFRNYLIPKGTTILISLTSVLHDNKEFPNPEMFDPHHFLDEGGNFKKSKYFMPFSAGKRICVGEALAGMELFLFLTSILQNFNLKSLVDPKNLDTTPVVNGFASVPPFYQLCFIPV
# Chain of Calcium and integrin-binding protein 1 (Homo sapiens) (Q99828 whole entry, looked up): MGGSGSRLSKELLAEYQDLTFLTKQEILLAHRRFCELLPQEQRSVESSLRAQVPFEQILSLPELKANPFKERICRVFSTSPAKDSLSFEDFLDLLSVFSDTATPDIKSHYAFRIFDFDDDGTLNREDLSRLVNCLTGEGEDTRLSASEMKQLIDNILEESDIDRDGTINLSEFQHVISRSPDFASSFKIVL
# Chain of Cytochrome P450 2D6 (Homo sapiens) (P10635 whole entry, looked up): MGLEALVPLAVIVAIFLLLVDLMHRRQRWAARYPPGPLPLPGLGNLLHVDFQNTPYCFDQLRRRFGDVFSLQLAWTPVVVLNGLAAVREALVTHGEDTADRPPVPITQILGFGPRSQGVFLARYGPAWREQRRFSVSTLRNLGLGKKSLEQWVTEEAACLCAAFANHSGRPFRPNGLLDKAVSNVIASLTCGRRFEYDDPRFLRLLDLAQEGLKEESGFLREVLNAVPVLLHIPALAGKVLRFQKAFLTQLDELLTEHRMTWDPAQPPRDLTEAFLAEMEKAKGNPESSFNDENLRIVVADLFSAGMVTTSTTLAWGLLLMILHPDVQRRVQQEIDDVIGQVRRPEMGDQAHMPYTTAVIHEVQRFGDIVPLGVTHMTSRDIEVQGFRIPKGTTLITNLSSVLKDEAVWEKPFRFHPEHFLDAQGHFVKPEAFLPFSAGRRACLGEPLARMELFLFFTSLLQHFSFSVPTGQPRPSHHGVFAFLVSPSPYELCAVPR
smiles,measurement,setting,value
O=C(/C=C/C=C/c1ccc2c(c1)OCO2)N1CCCCC1,outcome,[1],inactive
same,outcome,[2],inactive
same,Potency,[3],inactive
same,Potency,[4],10.7 µM (active)
O=C(O)[C@H]1Cc2ccccc2CN1,"activity change, negative = inhibition",[3],5.95% [at 12.4 µM] (inactive)
same,"activity change, negative = inhibition",[5],4.56% [at 11.5 µM] (inactive)
same,"activity change, negative = inhibition",[4],2.02% [at 11.5 µM] (inactive)
same,outcome,[6],inactive [at 4.96 µM]
same,outcome,[7],inactive [at 4.96 µM]
CC1(C)[C@H]2C[C@H](C/C=C\CCCC(=O)O)[C@@H](NC(=O)c3csc4ccc(O)cc34)[C@@H]1C2,Potency,[3],inactive
same,Potency,[5],inactive
same,Potency,[4],1.34 µM (active)
same,Potency,[6],inactive
same,Potency,[7],inactive
C[C@@H](NC(=O)c1cc(C(=O)N[C@@H](Cc2ccccc2)[C@H](O)CNC2CC2)cc(N(C)S(C)(=O)=O)c1)c1ccccc1,Potency,[3],inactive
same,Potency,[5],4.77 µM (active)
same,Potency,[4],4.25 µM (active)
same,Potency,[6],inactive
CCOC(=O)C1=C(N)Oc2ccc(Cl)cc2C1C(C#N)C(=O)OCC (stereo not drawn),Potency,[3],inactive
same,Potency,[5],16.9 µM (active)
same,Potency,[4],10.7 µM (active)
same,Potency,[6],inactive
same,Potency,[7],inactive
COc1cc2nc(=NC(=O)c3cccnc3)n3c(c2cc1OC)NCC3,Potency,[3],inactive
same,Potency,[5],inactive
same,Potency,[4],inactive
same,Potency,[6],4.59 µM (active)
same,Potency,[7],5.15 µM (active)
COc1ccc(C(=O)NCc2cc(C(C)C)no2)cc1OC1CCN(C)CC1,Potency,[3],inactive
same,Potency,[5],inactive
same,Potency,[4],inactive
same,Potency,[6],inactive
same,Potency,[7],inactive
Nc1ncnc2c1c(COc1cccc(Cl)c1)nn2C1CCOCC1,Potency,[3],inactive
same,Potency,[5],inactive
same,Potency,[4],12 µM (active)
same,Potency,[6],14.8 µM (active)
same,Potency,[7],16.6 µM (active)
O=[N+]([O-])c1cc(Cl)ccc1S(=O)(=O)N1CCN(Cc2ccccc2)CC1,Potency,[3],inactive
same,Potency,[5],0.756 µM (active)
same,Potency,[4],inactive
same,Potency,[6],inactive
same,Potency,[7],inactive
Cc1onc(-c2ccccc2Cl)c1C(=O)N(C)c1ccc(Cl)cc1,Potency,[3],inactive
same,Potency,[5],inactive
same,Potency,[4],13.5 µM (active)
same,Potency,[6],inactive
same,Potency,[7],inactive
C[C@@H](c1ccccc1)N(C(N)=NC#N)c1cccc2ncccc12,Potency,[3],inactive
same,Potency,[5],inactive
same,Potency,[4],10.7 µM (active)
same,Potency,[6],inactive
same,Potency,[7],inactive
O=C(Nc1ccccc1)Nc1ccc(-c2ccc(C(=O)C3CCCC3C(=O)O)cc2)cc1 (stereo not drawn),Potency,[3],inactive
same,Potency,[5],inactive
same,Potency,[4],16.9 µM (active)
same,Potency,[6],inactive
same,Potency,[7],inactive
COc1cc(Nc2nc3ccccc3nc2NS(=O)(=O)c2cccc(NC(=O)c3ccc(C)c(OC)c3)c2)cc(OC)c1,Potency,[3],inactive
same,Potency,[5],inactive
same,Potency,[4],1.51 µM (active)
same,Potency,[6],inactive
same,Potency,[7],inactive
COC(=O)[C@H](Cc1cccc(C(=N)N)c1)[C@@H](C)NC(=O)c1ccc(-c2cc[n+]([O-])cc2)cc1,Potency,[3],inactive
same,Potency,[5],inactive
same,Potency,[4],inactive
same,Potency,[6],inactive
same,Potency,[7],inactive
CCOc1nc2c(N)ncnc2n1CC,Potency,[3],inactive
same,Potency,[5],inactive
same,Potency,[4],inactive
same,Potency,[6],inactive
same,Potency,[7],inactive
CC1(C)Oc2ncnc(N)c2N=C1c1ccc(C2CCC(CC(=O)O)CC2)cc1 (stereo not drawn),Potency,[3],inactive
same,Potency,[5],inactive
same,Potency,[4],inactive
same,Potency,[6],inactive
same,Potency,[7],inactive
COC(=O)[C@H](Cc1ccc([N+](=O)[O-])cc1)NC(=O)c1cccc2ccccc12,Potency,[3],inactive
same,Potency,[5],2.13 µM (active)
same,Potency,[4],3.79 µM (active)
same,Potency,[6],inactive
same,Potency,[7],inactive
Cc1ccc(-n2nc(C(C)(C)C)cc2NC(=O)Nc2cc(COc3cccnc3)[nH]n2)cc1,Potency,[3],inactive
same,Potency,[5],15.1 µM (active)
same,Potency,[4],7.56 µM (active)
same,Potency,[6],18.3 µM (active)
same,Potency,[7],9.16 µM (active)
Cc1oc2nc3c(c(NC(=O)CN4CCCC4=O)c2c1C)CCCC3,Potency,[3],inactive
same,Potency,[5],inactive
same,Potency,[4],inactive
same,Potency,[6],inactive
same,Potency,[7],inactive
CCOC(=O)COc1ccc2c(c1)C[C@@H](NC[C@H](O)c1cccc(Cl)c1)CC2,Potency,[3],inactive
same,Potency,[5],0.756 µM (active)
same,Potency,[4],16.9 µM (active)
same,Potency,[6],inactive
same,Potency,[7],inactive
CCC1(O)CC2c3cc(OC)c(OC)cc3CCN2CC1CC(C)C (stereo not drawn),Potency,[3],inactive
same,Potency,[5],0.849 µM (active)
same,Potency,[4],inactive
same,Potency,[6],inactive
same,Potency,[7],inactive
O=C(Cn1c2ccccc2c2nc3n(c(=O)c21)CCS3)N1CCCC1,Potency,[3],inactive
same,Potency,[5],inactive
same,Potency,[4],inactive
same,Potency,[6],inactive
same,Potency,[7],inactive
CCCN1CCC[C@@H](c2cccc(S(C)(=O)=O)c2)C1,Potency,[3],inactive
same,Potency,[5],15.1 µM (active)
same,Potency,[4],inactive
same,Potency,[6],inactive
same,Potency,[7],inactive
CCC[C@H](N[C@@H](C)C(=O)N1[C@H](C(=O)O)C[C@@H]2CCCC[C@@H]21)C(=O)O,Potency,[3],inactive
same,Potency,[5],inactive
same,Potency,[4],inactive
same,Potency,[6],inactive
same,Potency,[7],inactive
COc1ccc(-n2c(SCC#N)nc3sc4c(c3c2=O)CCCC4)cc1,Potency,[3],inactive
same,Potency,[5],inactive
same,Potency,[4],4.77 µM (active)
same,Potency,[6],inactive
same,Potency,[7],inactive
